# G9a block: G9a (human) methyltransferase inhibition. Q96KQ7. G9a H3K9 monomethylation, AlphaScreen, 2 h. Potency, µM (series often up to 102 µM), inactives show at the highest dose activity, negative = inhibition, usual class: inhibitors. 350,000 tested, 8.8% active; also: % is scaled to controls: 0 for no effect and ±100 for the full control effect; nearly all actives have a fitted effect of over 75% in size
# Target sequence (Q96KQ7 913-1193 limits assumed): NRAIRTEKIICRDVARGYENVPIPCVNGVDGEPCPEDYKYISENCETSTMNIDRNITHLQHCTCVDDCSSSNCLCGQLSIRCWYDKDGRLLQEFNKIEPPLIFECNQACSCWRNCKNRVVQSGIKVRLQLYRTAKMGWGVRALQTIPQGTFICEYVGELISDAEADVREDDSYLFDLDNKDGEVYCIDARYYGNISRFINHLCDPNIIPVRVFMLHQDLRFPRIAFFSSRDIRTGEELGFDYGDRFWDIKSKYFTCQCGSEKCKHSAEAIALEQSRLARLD
#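 Chemiluminescent proximity detection of H3K9 monomethylation, read after 10 min bead incubation in the dark. Reaction: 20 nM G9a, 500 nM biotin-H3K9 peptide, 20 uM SAM cofactor, 2 h, room temperature, following 15 min enzyme-compound preincubation.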
# HP1b chromo inh: blocks HP1-beta chromodomain binding to methylated histone tails; P83916; AlphaScreen HP1-beta / biotin-H3K9me3 peptide binding; Potency, µM (doses to about 114 µM), inactives show at the highest dose activity change, negative = inhibition, usual class: inhibitors; 390,000 tested, 0.56% active; AID 540317; also: nearly all actives have a fitted effect of over 70% in size
# Target sequence (P83916 whole entry, looked up): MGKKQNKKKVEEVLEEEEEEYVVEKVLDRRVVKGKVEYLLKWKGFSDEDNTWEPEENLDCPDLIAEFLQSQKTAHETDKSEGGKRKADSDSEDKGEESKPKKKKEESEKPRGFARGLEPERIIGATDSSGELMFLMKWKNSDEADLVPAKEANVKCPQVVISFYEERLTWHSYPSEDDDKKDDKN
#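 AlphaScreen: HP1-beta (50 nM) preformed 30 min with biotin-H3(1-18)K9me3 peptide (50 nM) in PBS pH 7.4, 0.01% Tween-20. Compound added for 30 min at RT, then streptavidin donor/nickel chelate acceptor beads (10 ug/mL) for 30 min.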
# BAZ2B inh: blocks human BAZ2B. Q9UIF8. AlphaScreen BAZ2B-H3K14Ac peptide displacement. Potency, µM (doses to about 114 µM), inactives show top-dose activity change, negative = inhibition, actives largely listed as inhibitors. 360,000 tested, 4.4% active. AID 504333; also: % is scaled to controls: 0 for no effect and ±100 for the full control effect; nearly all actives have a fitted effect of over 60% in size
#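 AlphaScreen displacement of biotin-H3(5-23)K14Ac peptide (50 nM final) from BAZ2B (50 nM final) in PBS pH 7.4, 0.01% Tween-20; complex preformed 30 min RT, then compounds (top 110 uM) 30 min RT, beads 20 min dark.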
# Sfp inh: blocks B. subtilis Sfp PPTase activity; 310,000 tested, 3.5% active; Q9F4F7; AID 1490; Potency, µM, for inactives: largest response in the series, negative = inhibition, actives largely listed as inhibitors; Biochemical Sfp PPTase activity, qHTS;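 also: the enzyme is Sfp with the accession as filed and its product quenches rhodamine fluorescence; 0% = enzyme reaction without inhibitor and -100% = no enzyme wells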
#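 Fluorescence-quenching assay: 15 nM Sfp-PPTase preincubated 15 min at room temperature with compound, then 5 uM rhodamine-CoA and 12.5 uM BHQ-2-labelled YbbR peptide added. Fluorescence (ex 525/em 598 nm) read at start and after 30 min; difference gives rate.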
# L3MBTL1 block: L3MBTL1 (human) inhibition. AID 485360. Potency, µM (titrated, usually from 57.1 µM), inactives show at the top dose activity, negative = inhibition, usual class: inhibitors. AlphaScreen L3MBTL1–H3K9me1 peptide binding. 230,000 tested, 0.66% active; also: % is scaled to controls: 0 for no effect and ±100 for the full control effect; nearly all actives have a fitted effect of over 60% in size
#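 AlphaScreen proximity signal between nickel-chelate acceptor and streptavidin donor beads (final 10 ug/mL) reports binding of 50 nM L3MBTL1 to 75 nM biotin-H3 K9me1 peptide; complex incubated with compounds 30 min at room temperature; cefsulodin titration as control.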
# JMJD2A Tudor: JMJD2A Tudor domain (human) inhibition | O75164 | AlphaScreen JMJD2A-Tudor / H3K4me3 peptide binding | Potency, µM (highest dose often 114 µM), for inactives: at the highest dose activity change, negative = inhibition, usual class: inhibitors | 390,000 tested, 4.4% active; also: % is scaled to controls: 0 for no effect and ±100 for the full control effect; nearly all actives have a fitted effect of over 50% in size
# Numbers without * were called inactive; ? = inconclusive; . = not tested or not shown; [ ] = remark or other dose. Hits are enriched below; roughly 12% of the tested compounds scored in any of these assays. Calls follow the shape of the dose curve; as a rule, active = well fitted curve in the direction sought with a large enough effect; inconclusive = small, poorly fitted or top-dose-only effect, or another doubt; inactive = no such curve, though single readings can be large; an effect the other way counts as inactive or inconclusive. Potency is read from the fitted curve at half-maximal effect.
SMILES,G9a block,HP1b chromo inh,BAZ2B inh,Sfp inh,L3MBTL1 block,JMJD2A Tudor
O=[N+]([O-])c1cc([N+](=O)[O-])c2cc3ccccc3nc2c1,?,11%[57 µM],?,-6%,.,-30%
COc1ccc(Nc2ccc3cc(S(=O)(=O)N4CCCC4)ccc3n2)cc1OC,14µM*,22%,?,.,.,?
S=c1oc(-c2ccncc2)nn1CCc1ccncc1,3%[12.7 µM],40%,56µM*,10%,-1%[11.4 µM],-19%
NCCCCCc1cnc[nH]1,-4%[59 µM],.,.,-22%,.,.
COCc1cc(=O)n2[nH]c(-c3ccsc3-n3c(C)ccc3C)cc2n1,-34%[59 µM],12%,?,56µM*,.,-11%[11.4 µM]
COc1ccc(NC(=O)C(=O)NNC(=O)COc2ccc(Cl)cc2)c(OC)c1,37%,46%,-2%,29%,.,-9%
Cc1[nH]n(-c2ccccc2)c(=O)c1C(=O)c1ccc([N+](=O)[O-])cc1,50µM*,46%,-15%,10%,5%,-1%
CNS(=O)(=O)c1ccc(NC(=O)c2ccccn2)cc1,11%[59 µM],-4%,7%,-6%,-1%,13µM*
O=C(Nc1ccc(Br)cc1F)N1CCC2(CC1)Oc1ccccc1C(=O)N2Cc1ccccc1F,3%[59 µM],32%,-20%,.,.,-15%
O=C(/C=C/c1ccc([N+](=O)[O-])cc1)Nc1ncc([N+](=O)[O-])s1,50µM*,9%,35µM*,40µM*,-10%,-31%
Cc1ccc(C)c(NCC(O)c2ccccc2)c1 (centres undefined),71µM*,3%,-33%,25%,-7%,-16%
Cc1ccc(-c2nn(-c3ccccc3)cc2/C=C/C(=O)O)o1,28µM*,36%,?,-104%,-16%,-24%
CC(=N\NC(=O)c1ccc([N+](=O)[O-])cc1)/C(=N/O)C(=O)Nc1ccccc1,.,33%,50µM*,0%,.,-11%
CCC(=O)Nc1nc2nc(C)cc(=O)n2[nH]1,-20%[59 µM],5%,56µM*,-23%,-3%,32µM*
COCCNC(=O)CCCC(=O)NCCOC,20%[59 µM],51%,8%,8%,6%,25µM*
Cc1ccc(S(=O)(=O)NC(Cc2ccc(Cl)cc2)C(=O)O)cc1 (centres undefined),16%,33%,-1%,11%,.,-6%
N#CC1=C(N)OC2=C(C(=O)CCC2)C12CCN(C(=O)OCc1ccccc1)CC2,50µM*,28%,-34%,-6%,7%,-11%[57.1 µM]
CC(C)(C)c1ccc(COC(=O)Nc2ccc(F)cc2)cc1,-11%[59 µM],26%,27%,14%,30%,11%
CCOc1cccc(CN2CCN(c3cccc(C(F)(F)F)c3)CC2)c1O,-36%[12.7 µM],18%,-15%,?,-7%,-23%
CCc1ccccc1NC(=O)Cn1c(=O)n(Cc2ccc3c(c2)OCO3)c(=O)c2ccc(C(=O)NC3CCCCC3)cc21,42%[59 µM],54%,.,.,.,-7%
Cc1ccc(C(=O)c2ccc(C)cc2)cc1,54%,97%,82%,1%,35%,53%
Brc1ccccc1CN1CCC(N2CCCCC2)CC1,-40%[59 µM],12%,.,8%,?,-22%
CCOC(=O)CC(NC(=O)CCc1c(C)nc2c(c(C)nn2-c2ccc(C)c(C)c2)c1C)c1ccc(C)cc1 (centres undefined),-35%[59 µM],34%,-3%,.,.,-15%
O=c1cc(CN2CCc3ccccc3C2)nc2sccn12,79µM*,42%,7%,-7%,-17%,-6%
CCOC(=O)C1CCN(c2ncnc3c2c(-c2ccccc2)cn3-c2ccc(Cl)cc2)CC1,3%[59 µM],20%,-6%,.,.,-13%
SMILES,G9a block,HP1b chromo inh,BAZ2B inh,Sfp inh,L3MBTL1 block,JMJD2A Tudor
CC1CCc2[nH]c3ccc(C(=O)N4CCCC(C(F)(F)F)C4)cc3c2C1 (centres undefined),35µM*,-4%,32µM*,.,-16%,?
COc1cc2ncnc(NCc3cccc(Cl)c3)c2cc1OC,40µM*,29%,-4%,3%,-5%,-4%
COc1cc(/C=C2\N=C(C)OC2=O)cc(OC)c1OC,32µM*,8%,-4%,6%,.,-9%
Cc1cc(NC(=O)CSc2c(C)[nH]c3ccccc23)no1,50µM*,37%,-8%,-7%,-2%,-13%
COc1ccc(-c2nc3c(c4c2CC(C)OC4)CN(CCC(C)C)CC3)cc1 (centres undefined),.,.,.,12%,.,.
FC(F)Sc1nc2ccccc2[nH]1,-15%[12.7 µM],48%,0%,-3%,-2%,?
CCn1c(-c2ccc(C)cc2)n[nH]c1=S,1.3µM*,16%,-24%,?,.,7.9µM*
Cc1nn(-c2ccccc2)c(Cl)c1/C=N/NS(=O)(=O)c1ccc(Br)cc1,-22%,11%,-12%,-9%,-2%,-28%
CCN(CC(=O)Nc1c(F)cccc1F)C(=O)c1ccc(N2CCCC2)c([N+](=O)[O-])c1,-38%,-1%,-34%,.,21%,-26%
CCc1cc2c(=O)n(Cc3ccco3)c(SCC(=O)NCC3CCCO3)nc2s1 (centres undefined),25%[59 µM],16%,-1%,-9%,.,-20%
CCN1C(=O)/C(=C\C=C\c2ccccc2[N+](=O)[O-])SC1=S,10µM*,?,.,-13%,.,?
CCc1cccc(NC(=O)c2c(N3CCCC3=O)c3cc(C)ccc3n2C)c1,-33%[59 µM],24%,?,.,.,-17%
Cn1c(SCc2cccc([N+](=O)[O-])c2)nc2c(c1=O)SCC2,?,-15%,71µM*,-2%,-25%,56µM*
Nn1c(SCc2ccccc2)nnc1-c1ccccn1,-7%[12.7 µM],40%,14µM*,1%,-25%,6%
CN1CCN(C(=O)c2ccc(Cn3cc(Cl)cn3)o2)CC1,71µM*,31%,3%,5%,.,-1%
Cc1ccc(N/C=C(\C#N)c2ccc(OCCCF)cc2)cc1,45µM*,6%,?,26%,.,-16%
Cc1sc2nc(CN3CCOCC3)nc(NCCc3ccccc3)c2c1C,-2%,-3%,-33%,3%,.,?
COCCSc1nnc(NC(=O)C2CC(=O)N(c3ccc(OC)cc3)C2)s1 (centres undefined),17%[59 µM],42%,-12%,29%,.,0%
